Laboratory results: PubChem BioAssay (NCI)
Compounds without any hit were thinned out: in the full panel of roughly 79,000, 15% have a hit. Active and inactive are the calls of the source. Cut-off read from the data, not from the text of the source: active = growth inhibition above about 70%; inactive = the rest.

Assays:
[1] = NCI Yeast Anticancer Drug Screen. Data for the rad52 strain (AID 147);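 note: 0% = growth of vehicle-treated control cultures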; conditions: S. cerevisiae rad52 mutant growth inhibition, stronger effect = higher value
In short: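 Yeast strain carrying a DNA damage repair alteration was exposed to test compounds. Growth inhibition was measured relative to vehicle-treated controls.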

[2] = NCI Yeast Anticancer Drug Screen. Data for the wt1 strain (AID 149);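 note: 0% = growth of vehicle-treated wt1 cultures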; conditions: S. cerevisiae wt1 strain (SPY 50644) growth inhibition, stronger effect = higher value
In short: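 Compounds are added to wt1 yeast cultures. Growth is then measured. Inhibition is expressed relative to vehicle-treated controls.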

[3] = NCI Yeast Anticancer Drug Screen. Data for the rad50EPP+ strain (AID 151);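 note: 0% = growth of vehicle-treated control cultures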; conditions: S. cerevisiae rad50 mutant strain, stronger effect = higher value
In short: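 Yeast strain carrying rad50 alteration (rad50EPP+) exposed to compounds; growth inhibition measured relative to vehicle-treated controls.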

[4] = NCI Yeast Anticancer Drug Screen. Data for the mgt1 strain (AID 153); conditions: S. cerevisiae mgt1 mutant growth inhibition, stronger effect = higher value
In short: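 Yeast mgt1 strain (DNA repair/cell-cycle alteration panel) exposed to compounds; growth inhibition measured relative to vehicle-treated controls.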

[5] = NCI Yeast Anticancer Drug Screen. Data for the rad50 strain (AID 155);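 note: 0% = growth of vehicle-only cultures of the same strain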; conditions: S. cerevisiae rad50 strain growth inhibition, stronger effect = higher value
In short: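 Inhibition values express reduced yeast growth in compound-treated cultures relative to vehicle-treated controls.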

[6] = NCI Yeast Anticancer Drug Screen. Data for the mec2-1 strain (AID 157); conditions: S. cerevisiae mec2-1 strain, stronger effect = higher value
In short: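 mec2-1 yeast strain, carrying an alteration in DNA damage repair or cell cycle control, was exposed to compounds; growth inhibition was measured relative to vehicle-treated controls.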

[7] = NCI Yeast Anticancer Drug Screen. Data for the rad14 strain (AID 159);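 note: 0% = growth of vehicle-treated control cultures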; conditions: S. cerevisiae rad14 strain growth inhibition, stronger effect = higher value
In short: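 A mutant yeast strain defective in DNA damage repair is treated with compound; inhibition of its growth is scored against untreated, vehicle-exposed cultures.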

[8] = NCI Yeast Anticancer Drug Screen. Data for the sgs1 mgt1 strain (AID 161);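 note: 0% = growth of cultures given vehicle only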; conditions: S. cerevisiae sgs1 mgt1 strain, stronger effect = higher value
In short: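 Percent growth inhibition was derived by comparing compound-exposed mutant yeast with vehicle-exposed cultures. The strain carries alterations in DNA damage repair.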

[9] = NCI Yeast Anticancer Drug Screen. Data for the CLN2oe strain (AID 163);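 note: 0% = growth of vehicle-only control cultures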; conditions: S. cerevisiae CLN2oe strain, stronger effect = higher value
In short: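 Yeast cells carrying a defined cell-cycle control alteration were exposed to test compounds. Growth inhibition was scored against vehicle-treated control cultures.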

[10] = NCI Yeast Anticancer Drug Screen. Data for the cln2 rad14 strain (AID 165);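 note: 0% = growth equal to vehicle treated cultures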; conditions: S. cerevisiae cln2 rad14 strain, stronger effect = higher value
In short: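 Yeast carrying cln2 and rad14 alterations (cell cycle control and DNA damage repair) were exposed to compounds. Growth inhibition was measured against vehicle-treated controls.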

[11] = NCI Yeast Anticancer Drug Screen. Data for the bub3 strain (AID 167); conditions: S. cerevisiae bub3 mutant strain, stronger effect = higher value
In short: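 Steps: expose the mutant yeast strain to compound; grow alongside vehicle-treated cultures; measure growth; express inhibition against the vehicle cultures.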

[12] = NCI Yeast Anticancer Drug Screen. Data for the wt2 strain (AID 169);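 note: 0% = growth of vehicle-treated yeast cultures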; conditions: S. cerevisiae wt2 strain growth inhibition, stronger effect = higher value
In short: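 Yeast cells were exposed to test compounds, and growth inhibition was measured relative to vehicle-treated controls.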

[13] = NCI Yeast Anticancer Drug Screen. Data for the mlh1 strain (AID 171);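 note: 0% = growth of vehicle-treated control cultures of the same strain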; conditions: S. cerevisiae mlh1 strain growth inhibition, stronger effect = higher value
In short: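 Yeast carrying a defined genetic alteration in DNA damage repair or cell cycle control were exposed to test compounds. Growth inhibition was measured relative to vehicle-treated controls.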

[14] = NCI Yeast Anticancer Drug Screen. Data for the sgs1 strain (AID 173);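 note: 0% = growth of vehicle-only control cultures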; conditions: S. cerevisiae sgs1 mutant, stronger effect = higher value
In short: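 Yeast mutant strains carrying defined defects in DNA damage repair or cell cycle control were exposed to test compounds. Growth inhibition was scored against vehicle-treated controls.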

[15] = NCI Yeast Anticancer Drug Screen. Data for the mlh1 rad18 strain (AID 175); conditions: S. cerevisiae mlh1 rad18 strain growth inhibition, stronger effect = higher value
In short: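 Growth inhibition of the yeast strain was measured after compound exposure and expressed relative to vehicle-treated controls. The strain carries defined defects in DNA damage repair.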

[16] = NCI Yeast Anticancer Drug Screen. Data for the rad18 strain (AID 177); conditions: S. cerevisiae rad18 mutant growth inhibition, stronger effect = higher value
In short: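 Yeast carrying a defined DNA damage repair alteration were exposed to compounds. Growth inhibition was expressed relative to vehicle-treated controls.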

[17] = at 5.0 µM (retest, dose inferred, filed as 0.5)
[18] = at 50.0 µM (retest, dose inferred, filed as 5.0)

Measured: growth inhibition

O=[N+]([O-])c1ccc(N/N=C/Cc2ccccc2)c([N+](=O)[O-])c1
inactive: [1]; at 1.2 µM -3% | [1]; at 3.7 µM -4% | [1]; at 11.0 µM -2% | [1]; at 33.0 µM 2% | [1]; at 100.0 µM 2% | [2]; at 1.2 µM -1% | [2]; at 3.7 µM -2% | [2]; at 11.0 µM -3% | [2]; at 33.0 µM -6% | [2]; at 100.0 µM -12% | [3]; at 1.2 µM -2% | [3]; at 3.7 µM 10% | [3]; at 11.0 µM 24% | [3]; at 33.0 µM 46% | [3]; at 100.0 µM 57% | [4]; at 1.2 µM -2% | [4]; at 3.7 µM 1% | [4]; at 11.0 µM -1% | [4]; at 33.0 µM -2% | [4]; at 100.0 µM 13% | [5]; at 1.2 µM 0% | [5]; at 3.7 µM -2% | [5]; [17] 5% | [5]; at 11.0 µM 4% | [5]; at 33.0 µM 8% | [5]; [18] 20% | [5]; at 50.0 µM -3.75% | [5]; at 100.0 µM -2% | [6]; at 1.2 µM -4% | [6]; at 3.7 µM -1% | [6]; [17] 1% | [6]; at 11.0 µM 2% | [6]; at 33.0 µM 6% | [6]; [18] 12% | [6]; at 50.0 µM 30.8% | [6]; at 100.0 µM 4% | [7]; at 1.2 µM -5% | [7]; at 3.7 µM -2% | [7]; at 11.0 µM 2% | [7]; at 33.0 µM 7% | [7]; at 100.0 µM 3% | [8]; [17] 3% | [8]; [18] 45% | [8]; at 50.0 µM 25% | [9]; at 1.2 µM -3% | [9]; at 3.7 µM 1% | [9]; at 11.0 µM 4% | [9]; at 33.0 µM 0% | [9]; at 100.0 µM -1% | [10]; [17] 7% | [10]; [18] -3% | [10]; at 50.0 µM -7.05% | [11]; at 1.2 µM 2% | [11]; at 3.7 µM 2% | [11]; [17] 9% | [11]; at 11.0 µM 12% | [11]; at 33.0 µM 27% | [11]; at 50.0 µM 67.2% | [11]; at 100.0 µM 39% | [12]; at 1.2 µM 4% | [12]; at 3.7 µM 5% | [12]; at 11.0 µM 5% | [12]; at 33.0 µM 6% | [12]; at 100.0 µM 5% | [13]; at 1.2 µM -4% | [13]; at 3.7 µM -5% | [13]; at 11.0 µM 0% | [13]; at 33.0 µM 6% | [13]; at 100.0 µM 11% | [14]; at 1.2 µM -4% | [14]; at 3.7 µM -1% | [14]; at 11.0 µM 2% | [14]; at 33.0 µM 9% | [14]; at 100.0 µM 22% | [15]; [17] 1% | [15]; [18] 29% | [15]; at 50.0 µM 12.1% | [16]; at 1.2 µM -2% | [16]; at 3.7 µM 3% | [16]; at 11.0 µM 11% | [16]; at 33.0 µM 17% | [16]; at 100.0 µM 21%
active: [11]; [18] 74%
